For some assays here: Results with a measured potency or affinity are listed apart.
What was measured:
Parameters in all cases: scale not given: direction of the effect not stated beside the values
[1] = molecular target: Protein translocase subunit SecA (Escherichia coli (strain K12)) (UniProt P10408); test: Assay to Identify E. coli SecA ATPase Inhibitors; type: functional; details: 30 µM
[2] = molecular target: T1, Ubiquitin-activating enzyme e1, putative (Leishmania donovani (strain BPK282A1)) (UniProt E9BSI1); test: Leishmania donovani Ubiquitin Activating Enzyme (LdE1); type: functional; details: 30 µM
T1 sequence (whole entry): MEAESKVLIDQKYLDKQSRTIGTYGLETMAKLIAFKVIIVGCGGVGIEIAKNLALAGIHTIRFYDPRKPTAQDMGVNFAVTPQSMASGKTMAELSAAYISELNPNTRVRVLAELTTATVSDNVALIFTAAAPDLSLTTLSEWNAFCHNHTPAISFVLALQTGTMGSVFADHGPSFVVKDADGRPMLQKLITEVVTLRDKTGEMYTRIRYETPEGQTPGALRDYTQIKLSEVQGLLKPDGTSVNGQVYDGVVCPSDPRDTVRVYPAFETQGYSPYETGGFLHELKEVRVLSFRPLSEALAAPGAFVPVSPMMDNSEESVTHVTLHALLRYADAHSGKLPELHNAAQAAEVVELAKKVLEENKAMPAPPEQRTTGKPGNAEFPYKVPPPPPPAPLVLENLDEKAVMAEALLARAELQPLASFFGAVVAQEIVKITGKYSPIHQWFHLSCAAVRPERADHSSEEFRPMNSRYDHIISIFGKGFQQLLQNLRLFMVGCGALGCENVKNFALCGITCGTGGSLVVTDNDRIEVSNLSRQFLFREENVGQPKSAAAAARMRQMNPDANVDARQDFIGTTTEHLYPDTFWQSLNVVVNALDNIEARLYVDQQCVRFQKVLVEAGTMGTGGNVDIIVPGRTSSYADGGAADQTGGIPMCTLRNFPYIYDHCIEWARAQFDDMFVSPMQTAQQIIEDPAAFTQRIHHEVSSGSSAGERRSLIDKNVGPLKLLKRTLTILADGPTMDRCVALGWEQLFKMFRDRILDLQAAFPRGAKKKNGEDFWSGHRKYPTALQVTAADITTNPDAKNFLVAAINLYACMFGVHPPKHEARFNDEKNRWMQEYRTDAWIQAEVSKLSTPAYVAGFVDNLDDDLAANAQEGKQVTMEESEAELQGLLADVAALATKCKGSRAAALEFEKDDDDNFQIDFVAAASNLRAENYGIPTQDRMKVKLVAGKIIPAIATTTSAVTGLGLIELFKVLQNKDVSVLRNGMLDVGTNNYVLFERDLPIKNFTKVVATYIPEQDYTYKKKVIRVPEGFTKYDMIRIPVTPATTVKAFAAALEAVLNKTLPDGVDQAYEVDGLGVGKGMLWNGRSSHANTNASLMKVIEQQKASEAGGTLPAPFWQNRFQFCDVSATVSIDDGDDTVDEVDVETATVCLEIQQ

[3] = molecular target: AMP-activated protein kinase, AMPK (Homo sapiens) (UniProt P54646+O43741+P54619+Q9UGJ0+Q9Y478+Q13131+Q9UGI9); test: AMP-dependent Kinase enzyme assay. An in vitro enzyme assay that detects ADP turnover that is directly proportional to AMPK activity. This uses naive AMPK that is activated during the assay with MK-8722; type: functional; details: 30 µM
[4] = molecular target: Sialic acid-binding Ig-like lectin 9 (Homo sapiens) (UniProt Q9Y336); test: Hs-Siglec9 ALPHAscreen SOP 20170721; details: 10 µM
[5] = tested on: Trypanosoma cruzi; test: Trypanosoma cruzi phosphomannomutase and mannose-1-phosphate guanylyltransferase assay; type: functional; details: 10 µM
[6] = molecular target: T2, Arginase-2, mitochondrial (Homo sapiens) (UniProt P78540); test: in vitro enzyme assay to detect the production of urea directly proportional to the activity of Arginase II; type: functional; details: 33.3 µM; note: in the data most compounds retested in dose-response had high values
T2 sequence (whole entry): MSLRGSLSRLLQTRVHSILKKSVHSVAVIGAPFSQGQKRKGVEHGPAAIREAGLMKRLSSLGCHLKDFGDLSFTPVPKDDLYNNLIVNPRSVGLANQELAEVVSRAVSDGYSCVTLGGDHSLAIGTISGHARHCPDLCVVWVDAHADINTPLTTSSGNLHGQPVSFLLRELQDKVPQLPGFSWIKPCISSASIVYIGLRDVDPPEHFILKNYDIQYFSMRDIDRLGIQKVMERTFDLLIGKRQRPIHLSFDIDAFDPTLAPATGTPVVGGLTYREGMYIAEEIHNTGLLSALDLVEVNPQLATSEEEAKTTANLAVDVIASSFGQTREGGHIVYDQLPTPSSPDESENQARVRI

[7] = molecular target: T3, Proteasome subunit beta (Trypanosoma cruzi) (UniProt O96673); test: Trypanosoma cruzi proteasome chymotrypsin-like activity (TcProtChymo) assay.; note: in the data most compounds retested in dose-response had high values; type: functional; details: 9.37 µM
T3 sequence (whole entry): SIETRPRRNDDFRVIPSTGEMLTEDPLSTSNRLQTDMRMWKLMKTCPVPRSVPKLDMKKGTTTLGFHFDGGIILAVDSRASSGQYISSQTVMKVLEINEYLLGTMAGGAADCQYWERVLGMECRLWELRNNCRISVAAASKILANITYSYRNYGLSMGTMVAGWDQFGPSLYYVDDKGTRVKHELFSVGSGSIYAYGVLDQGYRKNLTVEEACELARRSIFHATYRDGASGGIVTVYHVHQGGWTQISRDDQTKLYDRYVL

[8] = species: Homo sapiens; test: To identify inhibition of the IFN signalling (Jak-Stat) pathway via expression of an eGFP reporter gene under the control of an IFN-stimulated response element (ISRE) containing MxA promoter.; type: functional; details: 30 µM
[9] = molecular target: T4, Tyrosyl-tRNA synthetase, putative (Trypanosoma cruzi (strain CL Brener)) (UniProt Q4DSP6); test: Trypanosoma cruzi tyrosyl tRNA synthetase (TcYRS) _High Tyrosine SOP; type: functional; details: 30 µM; note: in the data most compounds retested in dose-response had high values
T4 sequence (whole entry): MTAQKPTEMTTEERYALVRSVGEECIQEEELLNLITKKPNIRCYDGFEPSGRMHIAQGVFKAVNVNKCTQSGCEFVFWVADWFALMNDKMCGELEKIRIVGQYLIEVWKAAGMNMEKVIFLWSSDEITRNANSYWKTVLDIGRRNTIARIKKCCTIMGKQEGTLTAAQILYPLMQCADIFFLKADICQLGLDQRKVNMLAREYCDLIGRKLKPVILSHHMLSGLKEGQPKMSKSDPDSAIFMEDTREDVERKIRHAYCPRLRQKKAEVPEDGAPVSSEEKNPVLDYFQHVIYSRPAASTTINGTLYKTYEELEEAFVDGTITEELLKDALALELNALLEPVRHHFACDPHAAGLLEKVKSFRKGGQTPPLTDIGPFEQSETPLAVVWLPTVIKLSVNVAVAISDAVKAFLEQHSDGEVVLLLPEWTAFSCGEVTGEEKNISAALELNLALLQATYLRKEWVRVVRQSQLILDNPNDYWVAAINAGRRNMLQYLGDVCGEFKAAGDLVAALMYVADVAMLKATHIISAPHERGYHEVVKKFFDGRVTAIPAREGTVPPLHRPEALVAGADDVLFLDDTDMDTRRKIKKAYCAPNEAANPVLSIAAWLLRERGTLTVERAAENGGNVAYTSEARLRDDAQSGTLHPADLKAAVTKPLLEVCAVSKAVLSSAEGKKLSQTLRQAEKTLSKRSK

[10] = molecular target: T4, Tyrosyl-tRNA synthetase, putative (Trypanosoma cruzi (strain CL Brener)); test: Trypanosoma cruzi tyrosyl tRNA synthetase (TcYRS) SOP; type: functional; details: 30 µM
[11] = molecular target: Chromo domain-containing protein 1 (Saccharomyces cerevisiae (strain ATCC 204508 / S288c) (Baker's yeast)) (UniProt P32657); test: ScCHD-1 Enzyme Inhibition Assay; type: functional; details: 30 µM; note: in the data most compounds retested in dose-response had high values
Chromo domain-containing protein 1 (Saccharomyces cerevisiae (strain ATCC 204508 / S288c) (Baker's yeast)), sequence (P32657 whole entry, the tested form may be a part): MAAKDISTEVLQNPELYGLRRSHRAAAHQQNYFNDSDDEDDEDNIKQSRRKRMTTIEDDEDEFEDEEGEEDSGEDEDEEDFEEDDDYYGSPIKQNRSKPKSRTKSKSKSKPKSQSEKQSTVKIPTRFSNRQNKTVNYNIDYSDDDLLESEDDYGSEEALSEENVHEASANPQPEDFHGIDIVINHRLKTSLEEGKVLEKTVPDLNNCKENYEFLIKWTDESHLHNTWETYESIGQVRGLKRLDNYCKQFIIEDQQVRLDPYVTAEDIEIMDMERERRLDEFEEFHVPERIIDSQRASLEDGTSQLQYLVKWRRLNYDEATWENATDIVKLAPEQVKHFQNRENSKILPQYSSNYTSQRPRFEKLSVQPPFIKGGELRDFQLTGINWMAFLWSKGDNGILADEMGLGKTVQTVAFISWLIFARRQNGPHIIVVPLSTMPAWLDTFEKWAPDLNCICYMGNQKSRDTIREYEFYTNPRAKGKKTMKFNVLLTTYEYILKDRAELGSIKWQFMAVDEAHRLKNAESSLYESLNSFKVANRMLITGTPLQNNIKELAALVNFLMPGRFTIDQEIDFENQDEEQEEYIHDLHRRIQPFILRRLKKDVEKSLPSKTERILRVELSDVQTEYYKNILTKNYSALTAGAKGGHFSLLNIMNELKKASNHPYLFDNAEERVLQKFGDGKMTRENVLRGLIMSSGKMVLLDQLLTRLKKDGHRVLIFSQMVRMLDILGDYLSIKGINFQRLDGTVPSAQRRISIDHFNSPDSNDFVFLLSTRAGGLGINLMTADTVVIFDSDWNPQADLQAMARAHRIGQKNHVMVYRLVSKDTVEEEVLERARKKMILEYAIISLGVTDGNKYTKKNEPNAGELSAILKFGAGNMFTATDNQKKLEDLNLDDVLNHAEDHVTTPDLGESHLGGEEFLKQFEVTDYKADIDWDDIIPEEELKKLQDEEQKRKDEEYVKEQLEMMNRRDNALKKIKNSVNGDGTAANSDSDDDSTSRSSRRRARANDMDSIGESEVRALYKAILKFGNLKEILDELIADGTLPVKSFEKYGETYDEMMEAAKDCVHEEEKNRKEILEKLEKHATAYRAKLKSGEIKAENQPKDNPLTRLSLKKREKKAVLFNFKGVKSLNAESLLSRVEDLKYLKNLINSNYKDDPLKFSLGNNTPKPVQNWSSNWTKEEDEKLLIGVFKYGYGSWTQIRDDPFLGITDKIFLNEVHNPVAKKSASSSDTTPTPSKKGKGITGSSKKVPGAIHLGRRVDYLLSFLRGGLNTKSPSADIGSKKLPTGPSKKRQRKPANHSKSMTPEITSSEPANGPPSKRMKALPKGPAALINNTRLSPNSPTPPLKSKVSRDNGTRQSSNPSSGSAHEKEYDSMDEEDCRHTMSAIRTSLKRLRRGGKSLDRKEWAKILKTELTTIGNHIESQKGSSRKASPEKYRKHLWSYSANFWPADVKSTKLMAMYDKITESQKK

Sialic acid-binding Ig-like lectin 9 (Homo sapiens), sequence (Q9Y336 whole entry): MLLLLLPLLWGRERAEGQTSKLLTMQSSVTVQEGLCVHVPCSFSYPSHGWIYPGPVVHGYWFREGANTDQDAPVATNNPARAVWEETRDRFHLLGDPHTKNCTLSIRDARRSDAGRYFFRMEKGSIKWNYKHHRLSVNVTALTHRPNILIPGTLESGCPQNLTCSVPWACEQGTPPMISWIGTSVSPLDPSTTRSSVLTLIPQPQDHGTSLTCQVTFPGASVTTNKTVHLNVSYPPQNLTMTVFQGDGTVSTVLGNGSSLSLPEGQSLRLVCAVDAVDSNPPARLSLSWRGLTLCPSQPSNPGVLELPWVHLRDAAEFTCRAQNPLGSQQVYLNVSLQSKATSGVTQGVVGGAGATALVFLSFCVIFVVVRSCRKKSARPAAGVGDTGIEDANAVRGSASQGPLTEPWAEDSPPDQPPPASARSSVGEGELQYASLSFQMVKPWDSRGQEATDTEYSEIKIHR
Protein translocase subunit SecA (Escherichia coli (strain K12)), sequence (P10408 whole entry): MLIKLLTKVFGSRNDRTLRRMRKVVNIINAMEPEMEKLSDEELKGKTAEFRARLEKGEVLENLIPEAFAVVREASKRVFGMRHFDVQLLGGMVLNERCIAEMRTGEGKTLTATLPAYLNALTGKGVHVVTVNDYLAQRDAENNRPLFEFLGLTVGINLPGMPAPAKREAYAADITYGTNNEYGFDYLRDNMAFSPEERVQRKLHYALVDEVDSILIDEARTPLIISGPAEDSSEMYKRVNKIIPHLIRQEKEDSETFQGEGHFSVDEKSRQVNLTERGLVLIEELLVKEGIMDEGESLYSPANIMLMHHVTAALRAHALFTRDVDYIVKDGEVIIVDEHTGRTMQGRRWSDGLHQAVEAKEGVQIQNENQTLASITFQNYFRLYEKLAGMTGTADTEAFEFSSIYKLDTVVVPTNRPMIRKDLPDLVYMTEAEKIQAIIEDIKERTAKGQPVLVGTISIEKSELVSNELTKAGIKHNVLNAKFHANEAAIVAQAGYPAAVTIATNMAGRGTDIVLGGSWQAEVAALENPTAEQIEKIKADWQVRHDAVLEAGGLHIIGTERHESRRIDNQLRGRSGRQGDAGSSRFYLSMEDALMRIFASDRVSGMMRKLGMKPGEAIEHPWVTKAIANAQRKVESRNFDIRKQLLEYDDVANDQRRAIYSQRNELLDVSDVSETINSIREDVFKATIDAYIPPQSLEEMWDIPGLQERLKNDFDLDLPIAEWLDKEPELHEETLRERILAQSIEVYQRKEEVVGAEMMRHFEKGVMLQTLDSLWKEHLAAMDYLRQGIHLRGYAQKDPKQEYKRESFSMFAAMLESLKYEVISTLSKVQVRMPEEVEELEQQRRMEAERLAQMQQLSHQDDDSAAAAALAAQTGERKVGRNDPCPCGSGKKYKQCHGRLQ

| SMILES | Percent Effect [1] [%] | Percent Effect [2] [%] | Percent Effect [3] [%] | Percent Effect [4] [%] | Percent Effect [5] [%] | Percent Effect [6] [%] | Percent Effect [7] [%] | Percent Effect [8] [%] | Percent Effect [9] [%] | Percent Effect [10] [%] | Percent Effect [11] [%] |
| --- | --- | --- | --- | --- | --- | --- | --- | --- | --- | --- | --- |
| Cc1cccc(CN2C[C@@H]3COC[C@]3(COc3ccc(C#N)cn3)C2)n1 | -2.98 | -8.22 | -1.47 | 2.28 | 10.1 | -1.2 | 3.34 | 4.74 | 0 | 8.64 | -0.121 |
| NCC1Cn2nnc(-c3cccc(F)c3)c2CO1 (configuration not stated) | -1.49 | -20.8 | 2.11 | 0.572 | 8.75 | -1.38 | 7.99 | -8.6 | 3.23 | 3.7 | -4.31 |
| CC(=O)N1CCO[C@@H]2CN(C(=O)c3cc(C)oc3C)CC[C@@H]2C1 | -6.41 | 10.8 | -31.2 | -10.6 | -1.07 | 0.319 | 7.75 | 19.1 | 0 | 0 | -3.96 |
| CC(NC1(CNC(=O)Cn2cccn2)CCOCC1)c1ccccc1 (configuration not stated) | -5.93 | 13.5 | -3.26 | 21.8 | 6.35 | 3.72 | 9.01 | -4.77 | 0 | 16.1 | -5.87 |
| O=C1[C@@H]2CCN(Cc3ccoc3)C[C@@H]2OCCN1c1ccccc1 | -5.21 | 10.7 | 13 | 1.36 | -2.95 | 8.16 | 5.02 | 5.67 | 3.19 | 11.5 | 1.78 |
| O=C(NCCNc1ncccn1)N(Cc1ccc(F)cc1F)C1CC1 | -3.52 | 10.1 | -4.4 | 16.9 | -2.36 | 1.52 | -3.03 | 8.99 | 2.46 | 8.86 | -3.1 |
| CCC(CC)C(CNC(=O)Nc1cc(C)nn1C)N1CCOCC1 (configuration not stated) | -4.23 | 17.7 | 3.07 | -7.11 | 9.54 | -5.32 | 9.75 | 4.35 | 8.37 | 11.4 | -9.76 |
| COc1c(C2CCCN2C(=O)c2cccc(C(N)=O)c2)c(C)nn1C (configuration not stated) | -6.26 | 10.4 | 7.89 | -11.9 | -5.19 | -2.32 | 3.96 | 17.6 | 0 | 2.35 | -17.8 |
| CCNC(=O)NC(=O)CSC(C)c1ccccc1F (configuration not stated) | -2.26 | 0 | -7.52 | 16.2 | 3.8 | 16.7 | 11.3 | -1.43 | 3.83 | 25.9 | -6.89 |
| CCOC1CCCN(C(=O)NCCc2ccn(-c3ccccc3)n2)C1 (configuration not stated) | -2.03 | 20.8 | -1.06 | -7.16 | -0.49 | -2.74 | 12.1 | 0.938 | 5.71 | 18.8 | -17.1 |
| CC(=O)NC(C)c1ccc(OCC2CC2)c(F)c1 (configuration not stated) | -2.63 | 5.26 | -0.202 | 5 | 3.21 | -9.47 | 4.7 | 7.74 | 4.25 | 7.79 | -7.19 |
| CC(C)c1n[nH]c(C2CN(C(=O)c3csnn3)CCO2)n1 (configuration not stated) | -2.56 | -7.89 | -6.16 | 6.92 | 4.58 | 1.08 | 0.592 | -2.95 | 3.45 | 6.17 | -3.21 |
| N#Cc1ccc(OCCOc2ccccc2C(=O)N2CCOCC2)cc1 | -0.304 | 7.79 | -1.44 | 10.7 | 1.28 | -11 | 12.8 | -19.7 | 4.3 | 13.6 | -2.37 |
| Cc1cnn(CC2CCCN2C(=O)CCc2c(C)noc2Cl)c1 (configuration not stated) | -2.86 | -2.63 | 5.68 | -4.15 | 7.11 | 4.73 | 13.5 | -23.3 | 5.32 | 5.2 | 1.72 |
| CS(=O)(=O)NCc1cnc2n1CCN(Cc1ccsc1)CC2 | 1.5 | 21.9 | -6.69 | 5.11 | -5.16 | -18 | 14.6 | 18.3 | 8.33 | 3.7 | 0.00549 |
| COCCNC(=O)CN1CCN(c2nc(C)cs2)C(C)C1 (configuration not stated) | -6.14 | 16.2 | -5.78 | 22 | 5.11 | -1.29 | 13.3 | -1.44 | 2.97 | 15.8 | -7.53 |
| CN1CC[C@H](c2ccccc2)[C@@H]2[C@H]1CCCCN2C(=O)c1cnccn1 | -2.95 | -4.05 | 7.03 | 1.21 | 3.75 | -5.34 | 10.8 | 3.3 | 4.3 | 3.9 | -14 |
| COc1cc(CNCc2c(C(C)C)nn(C)c2N(C)C)ccn1 | -0.0523 | 15.8 | -8.02 | 2.55 | 1.13 | -3.06 | 14 | -9.51 | 4.41 | 4.88 | -6.52 |
| CCN(CC)C(CNC(=O)c1ccc(S(C)(=O)=O)cc1)c1ccco1 (configuration not stated) | -2.81 | 2.7 | 6.63 | -6.01 | 3.91 | -2.5 | 14.8 | 8.16 | 8.91 | 11 | 3.77 |
| O=C(NCCNc1cnccn1)N1CCCC1 | -4.38 | 6.33 | 8.17 | -3.74 | -2.56 | 1.94 | 5.15 | 8.14 | 1.04 | 5.06 | -18.6 |
| Cn1cccc1C(CNC(=O)c1ccc(F)cc1F)N1CCCCCC1 (configuration not stated) | -3.52 | 15.6 | -9.64 | -10.9 | 6.21 | -3.23 | 17.9 | 11 | 8.47 | 21.8 | -12.6 |
| CC(=O)N1CCC2(CC1)COCCN2CCN(C)C | -1.15 | 5.33 | 0.268 | 4.02 | -4.25 | -26.3 | 3.59 | -11.5 | 2.08 | -25 | -5.07 |
